Results filed as inconclusive are left out. Active and inactive are the calls of the source. Calls come from the whole dose curve; as a rule, active = well fitted inhibition curve with a large enough effect; inconclusive = small, poorly fitted or top-dose-only effect; inactive = flat fitted curve, though single readings scatter.

Chain of Galactokinase (Homo sapiens) (P51570 whole entry, looked up): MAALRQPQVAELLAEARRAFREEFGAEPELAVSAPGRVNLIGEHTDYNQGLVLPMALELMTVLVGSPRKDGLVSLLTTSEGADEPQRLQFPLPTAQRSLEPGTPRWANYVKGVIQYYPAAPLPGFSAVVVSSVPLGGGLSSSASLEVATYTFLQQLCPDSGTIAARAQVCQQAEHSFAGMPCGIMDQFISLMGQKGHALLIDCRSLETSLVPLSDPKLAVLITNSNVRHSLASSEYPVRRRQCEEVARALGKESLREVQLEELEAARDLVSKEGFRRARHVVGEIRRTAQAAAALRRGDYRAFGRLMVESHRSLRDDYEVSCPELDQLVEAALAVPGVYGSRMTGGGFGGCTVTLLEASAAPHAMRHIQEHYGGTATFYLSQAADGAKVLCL

The experiment addresses Galactokinase (Homo sapiens) (UniProt P51570). Put plainly: Confirmation Assay for Inhibitors of Human Galactokinase (GALK): probe SAR. The settings on record: purified GALK, Kinase-Glo ATP depletion luminescence; series mostly up to 115 µM. The source says:
NIH Molecular Libraries Probe Production Centers Network [MLPCN] NIH Chemical Genomics Center [NCGC] MLPCN Grant: R03 MH085689-01 Assay Submitter (PI): Kent Lai (University of Utah School of Medicine, 50 N Mario Capecchi Drive, Salt Lake City, UT 84132) NCGC Assay Overview Inherited deficiency of galactose-1-phosphate uridyltransferase (GALT) can result in a potentially lethal disorder called Classic Galactosemia (OMIM 230400). Several lines of evidence indicate that an elevated level of galactose-1-phosphate (gal-1-p), the product of galactokinase (GALK), is a major, if not sole, pathogenic mechanism in patients with classic galactosemia. Therefore, finding inhibitors of GALK is a potential novel therapy for this inherent metabolic disease and is the long term goal of this project. Active compounds observed in the qHTS GALK assay (AID: 1868) were cherry picked and re-screened for validation. GALK (provided by Kent Lai) was assayed using ATP and D-(+)-Galactose (Sigma-Aldrich cat# G0750) as substrates. Promega Kinase-Glo Plus (cat# V3774) technology was used to detect the residual ATP following kinetic reaction. Briefly, the Kinase-Glo Plus contains Ultra-Glo [1] luciferase and D-luciferin which generates a bioluminescence signal from the remaining ATP. Kinase reactions with and without GALK were used as negative and positive controls together with Protein Tyrosine Phosphatase CD45 inhibitor (EMD Bioscience cat# 540215) which is shown to inhibit GALK activity.
NCGC Assay Protocol Summary: Three uL/well of ATP-buffer solution (35 uM ATP, 20mM HEPES pH8.0, 5 mM MgCl2, 60 mM NaCl, 1 mM DTT, 0.01% BSA final concentration) was dispensed into 1536-well, assay plates (Greiner, solid white medium-binding plates) with Aurora Discovery BioRAPTR Flying Reagent Dispenser (FRD; Beckton-Dickenson). Compound and control solution (23 nL) was transferred to the assay plate using the Kalypsys 1536-pin tool apparatus. One uL/well GALK-galactose solution (5 nM GALK, 100 uM galactose, 20 mM HEPES pH8.0, 5 mM MgCl2, 60 mM NaCl, 1 mM DTT, 0.01% BSA final concentration) was then added using the FRD yielding a total kinase reaction volume of 4 uL/ well. After 1 hour of room temperature incubation, 4 uL Kinase-Glo Plus reagent was added for a final assay volume of 8 uL/well. Luminescence was detected with the ViewLux plate reader (Perkin Elmer, Waltham, MA) after 2 min incubation using a 1 sec exposure time and 2x binning.
On to `Cc1ccc2oc(NC3=NC4(CCCC4)C4=C(CCCC4=O)N3)nc2c1`, for which the Potency was 5.95 µM (active).

On to `O=C1CCCC2=C1C1(CCSC1)N=C(Nc1nc3ccccc3o1)N2` (centres undefined), for which the Potency is 2.66 µM (active).

For the compound `CC1(C)CC(=O)C2=C(C1)NC(Nc1nc3ccccc3o1)=NC2c1cccc(O)c1` (centres undefined), the Potency is 21.1 µM (active).

In the case of `O=C1CCC2=C1C(c1ccccc1Cl)N=C(Nc1nc3ccccc3o1)N2` (centres undefined), the Potency is 11.9 µM (active).

Regarding `CC1CCC2(C1)N=C(Nc1nc3ccccc3o1)NC1=C2C(=O)CCC1` (centres undefined), the Potency was 11.9 µM (active).

Regarding `Cn1c(NC2=NC3(CCCC3)C3=C(CCCC3=O)N2)nc2ccccc21`, the Potency entry was “inactive”.

As for `CCC1CCC2(C1)N=C(Nc1nc3ccccc3o1)NC1=C2C(=O)CCC1` (centres undefined), the Potency entry is “inactive”.

On to `O=C1CCCC2=C1C1(CCCC1)N=C(Nc1nc3cc(Br)ccc3o1)N2`, for which the Potency was 7.49 µM (active).

Regarding `O=C1CCC2=C1C1(CCCC1)N=C(Nc1nc3ccccc3o1)N2`, the Potency is 11.9 µM (active).

Take `CC1(C)CC(=O)C2=C(C1)NC(Nc1nc3ccccc3o1)=NC2c1ccccc1Cl` (centres undefined): the Potency was 8.41 µM (active).

As for `O=C1CCCC2=C1[C@@]1(CCC(c3ccccc3)C1)N=C(Nc1nc3ccccc3o1)N2` (some centres undefined), the Potency result is “inactive”.

Regarding `Cc1ccc(C2N=C(Nc3nc4ccccc4o3)NC3=C2C(=O)CC(C)(C)C3)cc1` (centres undefined), the Potency result is “inactive”.

As to `CC1(C)CC(=O)C2=C(C1)NC(Nc1nc3ccccc3o1)=NC2c1cccc(F)c1` (centres undefined), the Potency entry was “inactive”.

As to `CC1(C)N=C(Nc2nc3ccccc3o2)NC2=C1C(=O)CCC2`, the Potency was 47.3 µM (active).

As to `Cc1nc(Nc2nc3ccccc3o2)nc2c1C(=O)CC(C)(C)C2`, the Potency entry is “inactive”.

On to `COc1ccccc1C1N=C(Nc2nc3ccccc3o2)NC2=C1C(=O)CC(C)(C)C2` (centres undefined), for which the Potency entry was “inactive”.

Take `O=C1CCCC2=C1C1(CCSCC1)N=C(Nc1nc3ccccc3o1)N2`: the Potency is 1.06 µM (active).

For the compound `O=C1CCCC2=C1C1(CCS(=O)(=O)C1)N=C(Nc1nc3ccccc3o1)N2` (centres undefined), the Potency was 6.68 µM (active).

For the compound `COc1ccc(C2N=C(Nc3nc4ccccc4o3)NC3=C2C(=O)CC(C)(C)C3)cc1` (centres undefined), the Potency result is “inactive”.

For `O=C1CCCC2=C1C1(CCCC1)N=C(Nc1nc3ccccc3n1Cc1ccccc1)N2`, the Potency result is “inactive”.

For `O=C1CCCC2=C1C1(CCCCC1)N=C(Nc1nc3ccccc3o1)N2`, the Potency is 13.3 µM (active).

As to `O=C1CCCC2=C1C1(CCC1)N=C(Nc1nc3ccccc3o1)N2`, the Potency is 18.8 µM (active).

Regarding `O=C1CCCC2=C1C(c1ccc(Cl)cc1)N=C(Nc1nc3ccccc3o1)N2` (centres undefined), the Potency entry is “inactive”.

As to `O=C1CCCC2=C1C1(CCCC1)N=C(Nc1nc3cc(Cl)ccc3o1)N2`, the Potency is 6.68 µM (active).

As to `CC1(C)CC(=O)C2=C(C1)NC(Nc1nc3ccccc3o1)=NC21CCCC1`, the Potency was 6.68 µM (active).

With `O=C1CCCC2=C1C1(CCCC1)N=C(Nc1nc3cc4ccccc4cc3o1)N2`, the Potency entry is “inactive”.

On to `COc1cccc(C2N=C(Nc3nc4ccccc4o3)NC3=C2C(=O)CC(C)(C)C3)c1` (centres undefined), for which the Potency was 37.5 µM (active).

In the case of `O=C1CC(c2ccccc2)CC2=C1C1(CCCCC1)N=C(Nc1nc3ccccc3o1)N2` (centres undefined), the Potency result is “inactive”.

For the compound `O=C1CCCC2=C1C(c1ccccc1Cl)N=C(Nc1nc3ccccc3o1)N2` (centres undefined), the Potency is 0.595 µM (active).

Values taken from PubChem BioAssay AID2499 (National Center for Advancing Translational Sciences (NCATS), 2010).
